PubChem BioAssay
For some of these results: Entries with a potency or affinity are not part of this list. The source made the active and inactive calls. Unless noted, the rule behind the calls is not given here.

Columns and labels:
[1] = antimalarial activity against Dd2 strain (AID 2302;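 active = growth inhibition above 50% at the single 2 µM test dose, taken to imply half-maximal potency below 2 µM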;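 note: 0% = DMSO untreated growth and 100% = chloroquine plus artemisinin killed control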); conditions: P. falciparum Dd2 in RBCs, LDH growth readout, 72 h; at 2 µM; active compounds read high
[2] = human hepatoma cell viability loss – ATP luminescence, cytotoxicity control for P. falciparum antimalarial project, primary screen (AID 2303;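 active = inhibition above 50%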;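 note: 0% = DMSO wells and 100% = digitonin-killed cells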); conditions: HepG2 viability, 24-48 h, at 10 µM, active compounds read high
[3] = biological target: L-lactate dehydrogenase (Plasmodium falciparum (isolate CDC / Honduras)) (UniProt Q27743); experiment: PfLDH activity inhibition – cell lysate, 3D7 strain, counter-screen for P. falciparum growth inhibition project (AID 2304);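 note: 0% = vehicle and 100% = reference inhibitor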; conditions: P. falciparum 3D7 crude extract, LDH APAD/NBT absorbance; at 2 µM; active compounds read high
[4] = inhibition of 3D7 malaria parasite growth – strain 3D7 (AID 2306);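 note: 0% = DMSO wells and 100% = chloroquine plus artemisinin control wells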; conditions: P. falciparum 3D7 erythrocytic growth, LDH absorbance, 72 h; at 2 µM; active compounds read high
[5] = biological target: Calcium-dependent protein kinase 1 (Plasmodium falciparum (isolate 3D7)) (UniProt P62344); experiment: PfCDPK1 kinase inhibitors, biochemical, TCAMS library (AID 1159585; cut-off not given, nearly all actives have IC50 up to about 0.98 µM;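 note: inhibitors leave more ATP so luminescence rises with inhibition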); conditions: recombinant PfCDPK1, Kinase-Glo ATP depletion luminescence
[6] = biological target: Plasmodium falciparum protein kinase 6 (PK6, PF3D7_1337100) (UniProt Q8IDW1); experiment: PfPK6 kinase inhibitors, biochemical, TCAMS library (AID 1159586); conditions: recombinant PfPK6, Kinase-Glo ATP depletion luminescence
[7] = biological target: Protein kinase 7 (PK7), Plasmodium falciparum 3D7 (PF3D7_0213400) (UniProt Q7YTF7); experiment: inhibition of Plasmodium PK7 catalytic activity – biochemical, TCAMS antimalarial set, Kinase-Glo luminescence (AID 1159587); conditions: recombinant PfPK7, Kinase-Glo ATP depletion luminescence
[8] = biological target: Calcium-dependent protein kinase 4 (Plasmodium falciparum (isolate 3D7)) (UniProt Q8IBS5); experiment: PfCDPK4 kinase inhibitors, biochemical, TCAMS library (AID 1159588; cut-off not given, nearly all actives have IC50 up to about 0.91 µM); conditions: recombinant PfCDPK4, Kinase-Glo ATP depletion luminescence
Calcium-dependent protein kinase 4 (Plasmodium falciparum (isolate 3D7)), sequence (Q8IBS5 whole entry, looked up): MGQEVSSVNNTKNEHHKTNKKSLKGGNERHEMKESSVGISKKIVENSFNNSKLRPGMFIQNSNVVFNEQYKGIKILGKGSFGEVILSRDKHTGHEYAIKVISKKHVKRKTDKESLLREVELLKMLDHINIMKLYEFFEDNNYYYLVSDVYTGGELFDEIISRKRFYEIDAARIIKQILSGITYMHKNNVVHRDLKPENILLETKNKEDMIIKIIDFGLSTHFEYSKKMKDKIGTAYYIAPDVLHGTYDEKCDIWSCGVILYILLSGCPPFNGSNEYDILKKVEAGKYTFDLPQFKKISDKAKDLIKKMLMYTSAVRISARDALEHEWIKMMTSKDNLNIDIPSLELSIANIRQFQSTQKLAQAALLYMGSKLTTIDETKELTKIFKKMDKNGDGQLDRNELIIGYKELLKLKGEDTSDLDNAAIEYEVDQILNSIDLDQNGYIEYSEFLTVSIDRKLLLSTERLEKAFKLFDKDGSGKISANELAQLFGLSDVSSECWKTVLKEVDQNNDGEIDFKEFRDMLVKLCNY

Protein kinase 7 (PK7), Plasmodium falciparum 3D7 (PF3D7_0213400), sequence (Q7YTF7 1-343): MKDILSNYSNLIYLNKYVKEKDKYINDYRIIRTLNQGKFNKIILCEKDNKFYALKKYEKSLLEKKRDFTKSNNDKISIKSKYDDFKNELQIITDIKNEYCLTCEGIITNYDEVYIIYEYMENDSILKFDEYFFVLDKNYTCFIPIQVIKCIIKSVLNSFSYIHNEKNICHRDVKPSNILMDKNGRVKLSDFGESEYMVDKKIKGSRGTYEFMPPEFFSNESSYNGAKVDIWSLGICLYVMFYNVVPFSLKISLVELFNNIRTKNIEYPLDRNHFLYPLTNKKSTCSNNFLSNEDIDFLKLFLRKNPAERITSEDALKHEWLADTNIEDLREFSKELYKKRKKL
Plasmodium falciparum protein kinase 6 (PK6, PF3D7_1337100), sequence (Q8IDW1 1-305): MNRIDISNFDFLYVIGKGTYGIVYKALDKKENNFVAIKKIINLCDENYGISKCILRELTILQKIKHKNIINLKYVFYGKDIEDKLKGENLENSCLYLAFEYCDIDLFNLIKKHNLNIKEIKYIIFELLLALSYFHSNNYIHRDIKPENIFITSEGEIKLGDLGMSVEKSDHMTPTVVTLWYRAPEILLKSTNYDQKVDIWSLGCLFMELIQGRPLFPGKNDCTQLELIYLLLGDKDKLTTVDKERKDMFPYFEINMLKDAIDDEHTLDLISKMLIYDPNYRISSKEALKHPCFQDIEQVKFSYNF
L-lactate dehydrogenase (Plasmodium falciparum (isolate CDC / Honduras)), sequence (Q27743 whole entry, looked up): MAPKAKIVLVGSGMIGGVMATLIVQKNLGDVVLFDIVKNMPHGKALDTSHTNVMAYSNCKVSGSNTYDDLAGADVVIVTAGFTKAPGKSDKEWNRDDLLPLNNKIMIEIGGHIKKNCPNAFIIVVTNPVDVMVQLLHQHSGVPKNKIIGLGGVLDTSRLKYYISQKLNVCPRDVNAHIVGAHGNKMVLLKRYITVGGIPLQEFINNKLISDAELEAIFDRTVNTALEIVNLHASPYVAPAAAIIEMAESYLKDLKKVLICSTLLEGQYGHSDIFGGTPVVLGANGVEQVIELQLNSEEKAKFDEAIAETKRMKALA
Calcium-dependent protein kinase 1 (Plasmodium falciparum (isolate 3D7)), sequence (P62344 whole entry, looked up): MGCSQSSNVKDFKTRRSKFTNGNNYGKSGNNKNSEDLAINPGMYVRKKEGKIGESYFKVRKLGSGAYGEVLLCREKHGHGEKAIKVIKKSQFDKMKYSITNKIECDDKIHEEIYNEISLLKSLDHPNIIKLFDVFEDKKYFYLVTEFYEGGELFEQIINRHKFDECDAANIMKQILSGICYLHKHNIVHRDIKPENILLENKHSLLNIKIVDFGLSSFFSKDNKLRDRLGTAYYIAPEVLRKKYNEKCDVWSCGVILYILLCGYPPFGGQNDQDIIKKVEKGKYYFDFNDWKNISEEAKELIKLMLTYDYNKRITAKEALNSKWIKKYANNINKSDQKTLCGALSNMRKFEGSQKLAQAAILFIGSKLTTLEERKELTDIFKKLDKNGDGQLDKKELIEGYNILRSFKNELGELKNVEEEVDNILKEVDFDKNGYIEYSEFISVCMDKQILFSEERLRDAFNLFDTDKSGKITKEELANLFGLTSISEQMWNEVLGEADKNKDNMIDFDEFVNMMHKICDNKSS

CC(C)=CC1C(C(=O)n2c(N)nc3ccccc32)C1(C)C (stereo not drawn)
inactive: growth inhibition [1] 3% | inhibition [2] 16% | inhibition [3] -6% | outcome [5] | outcome [6] | outcome [7] | outcome [8]
active: growth inhibition [4] 99%

COc1ccc(C2CCN(C#N)C2)cc1OC1CCCC1 (stereo not drawn)
active: growth inhibition [1] 97% | growth inhibition [4] 102%
inactive: inhibition [2] 9% | inhibition [3] 2% | outcome [5] | outcome [6] | outcome [7] | outcome [8]

O=C1CCCN1CCCNCc1cccc(-c2ccc(-c3nc4ccc(C(F)(F)F)cc4[nH]3)s2)c1
inactive: inhibition [2] 19% | inhibition [3] -4% | outcome [5] | outcome [6] | outcome [7] | outcome [8]
active: growth inhibition [1] 99% | growth inhibition [4] 100%

NC1CCCN(Cc2ccc(-c3cccc(-c4nc5ccccc5[nH]4)c3)cc2)C1 (stereo not drawn)
active: growth inhibition [4] 95%
inactive: growth inhibition [1] 26% | inhibition [2] 26% | inhibition [3] 2% | outcome [5] | outcome [6] | outcome [7] | outcome [8]

Cc1ccc(F)cc1S(=O)(=O)Nc1ccc(CCN2CCC(N3CCCCC3)CC2)cc1
active: growth inhibition [4] 99%
inactive: growth inhibition [1] 15% | inhibition [2] 25% | inhibition [3] -3% | outcome [5] | outcome [6] | outcome [7] | outcome [8]

Cc1ccc2[nH]ncc2c1N(CC1CCCCC1)c1ccnc(Nc2ccc(OCC(O)CN3CC=CCC3)cc2)n1 (stereo not drawn)
active: growth inhibition [1] 79% | growth inhibition [4] 100%
inactive: inhibition [2] 29% | inhibition [3] -4% | outcome [5] | outcome [6] | outcome [7] | outcome [8]

COc1ccc(NC(=O)/C=C/c2ccccc2Cl)cc1OCCN1CCC(O)(c2ccc(Cl)c(C(F)(F)F)c2)CC1
active: growth inhibition [4] 101%
inactive: growth inhibition [1] 9% | inhibition [2] 37% | inhibition [3] -1% | outcome [5] | outcome [6] | outcome [7] | outcome [8]

COc1ccc(NC(=O)c2ccc(-c3ccc(-c4cccnc4)cc3)c(C)c2)cc1OCCN(C)C
active: growth inhibition [1] 73% | growth inhibition [4] 99%
inactive: inhibition [2] 24% | inhibition [3] 0% | outcome [5] | outcome [6] | outcome [7] | outcome [8]

Cc1cc(Nc2cccc(C(F)(F)F)c2)nc(NCc2ccccc2)n1
active: growth inhibition [1] 95% | growth inhibition [4] 102%
inactive: inhibition [2] 17% | inhibition [3] 0% | outcome [5] | outcome [6] | outcome [7] | outcome [8]

Cc1cc(-c2cccc(CNC3CCN(C)CC3)c2)ccc1S(=O)(=O)NCc1ccccc1
inactive: inhibition [3] 4% | outcome [5] | outcome [6] | outcome [7] | outcome [8]
active: growth inhibition [1] 90% | inhibition [2] 53% | growth inhibition [4] 99%

c1ccc(CN2CCC(NCc3ccccc3-c3ccc(CNC4CCCC4)cc3)CC2)cc1
active: growth inhibition [4] 102%
inactive: growth inhibition [1] 33% | inhibition [2] 38% | inhibition [3] 1% | outcome [5] | outcome [6] | outcome [7] | outcome [8]

Cc1ccccc1C1CCN(C2CCC(NC(=O)c3ccc(-c4cc(C(F)(F)F)nn4C)s3)CC2)CC1 (stereo not drawn)
active: growth inhibition [1] 68% | growth inhibition [4] 98%
inactive: inhibition [2] 42% | inhibition [3] -2% | outcome [5] | outcome [6] | outcome [7] | outcome [8]

Cn1cncc1C(=O)Nc1cccc(-c2ccc(-c3nc4ccc(F)cc4[nH]3)s2)c1
inactive: growth inhibition [1] 27% | inhibition [2] -9% | inhibition [3] 1% | outcome [5] | outcome [6] | outcome [7] | outcome [8]
active: growth inhibition [4] 99%

CCNc1cc(C(=O)N[C@@H](Cc2ccccc2)[C@H](O)CN[C@@H](C)c2ccccc2)cc(N2CCCC2=O)c1
inactive: inhibition [2] 7% | inhibition [3] 8% | outcome [5] | outcome [6] | outcome [7] | outcome [8]
active: growth inhibition [1] 96% | growth inhibition [4] 98%

CN(C)c1cc(NC(=O)Nc2ccc(SC(F)(F)F)cc2)c2ccccc2n1
active: growth inhibition [1] 100% | growth inhibition [4] 100%
inactive: inhibition [2] 22% | inhibition [3] -4% | outcome [5] | outcome [6] | outcome [7] | outcome [8]

CCOc1ccc(NC(=O)c2cccc(CN3CCCN(Cc4cccc(O)c4)CC3)c2)cc1
inactive: growth inhibition [1] 23% | inhibition [2] 22% | inhibition [3] 0% | outcome [5] | outcome [6] | outcome [7] | outcome [8]
active: growth inhibition [4] 95%

CNCc1cccc(-c2ccc3ccnc(N)c3c2)c1
active: growth inhibition [1] 98% | growth inhibition [4] 101%
inactive: inhibition [2] 20% | inhibition [3] 3% | outcome [5] | outcome [6] | outcome [7] | outcome [8]

CCOc1ccc(C(=O)N2CCOC(CCN3CCC(c4ccccc4)CC3)(c3ccc(Cl)c(Cl)c3)C2)cc1 (stereo not drawn)
inactive: inhibition [2] 14% | inhibition [3] 8% | outcome [5] | outcome [6] | outcome [7] | outcome [8]
active: growth inhibition [1] 71% | growth inhibition [4] 88%

CSCCC(C(=O)O)N1C(=O)c2ccccc2C1=O (stereo not drawn)
active: growth inhibition [4] 91%
inactive: growth inhibition [1] -3% | inhibition [2] -4% | inhibition [3] -1% | outcome [5] | outcome [6] | outcome [7] | outcome [8]

COc1ccccc1C1CCN(C2CCC(NC(=O)/C=C/c3ccc(C(F)(F)F)cc3F)CC2)CC1 (stereo not drawn)
active: inhibition [2] 63% | growth inhibition [4] 95%
inactive: growth inhibition [1] 2% | inhibition [3] 2% | outcome [5] | outcome [6] | outcome [7] | outcome [8]

CN1CCN(CCc2ccc(N=Cc3c(=O)[nH]c4ccc5[nH]cccc5c34)cc2)CC1
inactive: inhibition [3] 6% | outcome [5] | outcome [6] | outcome [7] | outcome [8]
active: growth inhibition [1] 98% | inhibition [2] 51% | growth inhibition [4] 102%

O=C(Nc1cccc(-c2nn3ncccc3c2-c2ccnc(Nc3cccnc3)n2)c1)c1c(F)cccc1F
active: growth inhibition [1] 70% | growth inhibition [4] 96%
inactive: inhibition [2] 5% | inhibition [3] -2% | outcome [5] | outcome [6] | outcome [7] | outcome [8]

O=C(Nc1ccc(-c2cccc(-c3nc4ccc(C(F)(F)F)cc4[nH]3)c2)cc1)c1ccc(=O)[nH]n1
inactive: growth inhibition [1] 13% | inhibition [3] -4% | outcome [5] | outcome [6] | outcome [7] | outcome [8]
active: inhibition [2] 72% | growth inhibition [4] 87%

CN(Cc1c(Cl)cnn1C)S(=O)(=O)c1ccc2ccccc2c1
active: growth inhibition [4] 94%
inactive: growth inhibition [1] 36% | inhibition [2] 7% | inhibition [3] -2% | outcome [5] | outcome [6] | outcome [7] | outcome [8]

CCNc1cc(C(=O)N[C@@H](Cc2ccccc2)[C@H](O)CNCCc2cccc(C(F)(F)F)c2)cc(N2CCCC2=O)c1
active: growth inhibition [1] 93% | growth inhibition [4] 96%
inactive: inhibition [2] 7% | inhibition [3] 1% | outcome [5] | outcome [6] | outcome [7] | outcome [8]

O=C(Nc1cccc(Cl)c1Cl)N1CCc2cc3nccc(N4CCN5CCC[C@H]5C4)c3cc21
active: growth inhibition [1] 100% | growth inhibition [4] 98%
inactive: inhibition [2] 9% | inhibition [3] -1% | outcome [5] | outcome [6] | outcome [7] | outcome [8]

O=[N+]([O-])c1ccc(C(O)P(=O)(c2ccccc2)c2ccccc2)cc1 (stereo not drawn)
inactive: growth inhibition [1] 1% | inhibition [2] 1% | inhibition [3] 0% | outcome [5] | outcome [6] | outcome [7] | outcome [8]
active: growth inhibition [4] 98%

CCCCC(CC)NC(=O)[C@H]1CNCCN1C(=O)CCCc1ccccc1 (stereo partly drawn)
active: growth inhibition [4] 94%
inactive: growth inhibition [1] -1% | inhibition [2] 5% | inhibition [3] 1% | outcome [5] | outcome [6] | outcome [7] | outcome [8]

CCN(CC)c1ccc(C=CC(=O)NCCN2CCC(N(C)C3CCCCC3C)CC2)cc1 (stereo not drawn)
inactive: growth inhibition [1] 18% | inhibition [2] 29% | inhibition [3] -3% | outcome [5] | outcome [6] | outcome [7] | outcome [8]
active: growth inhibition [4] 88%

Cc1ccc(Nc2nc(C)cc(NC3CCCC3)n2)cc1
inactive: inhibition [2] 33% | inhibition [3] 0% | outcome [5] | outcome [6] | outcome [7] | outcome [8]
active: growth inhibition [1] 89% | growth inhibition [4] 100%

CCc1c[nH]c2c(N3CCCS3(=O)=O)cc(C(=O)N[C@@H](Cc3ccccc3)[C@H](O)CNC(C)(C)c3cccc(C(F)(F)F)c3)cc12
inactive: inhibition [2] 20% | inhibition [3] 2% | outcome [5] | outcome [6] | outcome [7] | outcome [8]
active: growth inhibition [1] 99% | growth inhibition [4] 97%

N#Cc1ccc2c(c1)CN(C1CCC(NC(=O)/C=C/c3cc(C(F)(F)F)cc(C(F)(F)F)c3)CC1)CCC2 (stereo not drawn)
active: growth inhibition [4] 95%
inactive: growth inhibition [1] 4% | inhibition [2] 34% | inhibition [3] -4% | outcome [5] | outcome [6] | outcome [7] | outcome [8]

CCCCNc1nc(NCCCC)c2c(C)c(Cc3ccccc3)c(NCCCC)nc2n1
inactive: inhibition [3] -10% | outcome [5] | outcome [6] | outcome [7] | outcome [8]
active: growth inhibition [1] 84% | inhibition [2] 69% | growth inhibition [4] 95%

COc1cccc(-c2csc(C(=O)NCC3CCN(Cc4ccc(C(C)(C)C)cc4)C3)c2)c1 (stereo not drawn)
inactive: growth inhibition [1] 10% | inhibition [2] 30% | inhibition [3] -2% | outcome [5] | outcome [6] | outcome [7] | outcome [8]
active: growth inhibition [4] 95%

OC(CNCc1ccccc1OCc1ccccc1)c1cccc(Br)c1 (stereo not drawn)
inactive: inhibition [2] -1% | inhibition [3] 0% | outcome [5] | outcome [6] | outcome [7] | outcome [8]
active: growth inhibition [1] 97% | growth inhibition [4] 100%

COc1cc(NCC(CN)Cc2ccc3c(c2)OCO3)nc2ccccc12 (stereo not drawn)
active: growth inhibition [4] 94%
inactive: growth inhibition [1] 6% | inhibition [2] 41% | inhibition [3] 0% | outcome [5] | outcome [6] | outcome [7] | outcome [8]

Cc1ccccc1CNc1ccc2nc(N)nc(N)c2c1
inactive: inhibition [3] -3% | outcome [5] | outcome [6] | outcome [7] | outcome [8]
active: growth inhibition [1] 90% | inhibition [2] 59% | growth inhibition [4] 101%

CC1(C)N=C(N)N=C(N)N1OCCCOc1cccc(C(=O)O)c1
inactive: inhibition [3] -6% | outcome [5] | outcome [6] | outcome [7] | outcome [8]
active: growth inhibition [1] 96% | inhibition [2] 73% | growth inhibition [4] 94%

CC(C)n1ncc2c(C(=O)N3CCCCCC3)cc(-c3ccccc3)nc21
inactive: growth inhibition [1] 42% | inhibition [2] -12% | inhibition [3] 2% | outcome [5] | outcome [6] | outcome [7] | outcome [8]
active: growth inhibition [4] 97%

CCC(C)(C)c1ccc2nc(N)nc(N)c2c1C
active: growth inhibition [1] 82% | inhibition [2] 62% | growth inhibition [4] 91%
inactive: inhibition [3] 1% | outcome [5] | outcome [6] | outcome [7] | outcome [8]

O=C(/C=C/c1ccc(Cl)c(Cl)c1)NCCCCCN1CCC(c2cn[nH]c2-c2ccccc2)CC1
inactive: growth inhibition [1] -2% | inhibition [2] 28% | inhibition [3] -2% | outcome [5] | outcome [6] | outcome [7] | outcome [8]
active: growth inhibition [4] 85%
